In PubChem BioAssay AID1159580 (chemical genetic matrix, 2015):
In all, about 5,500 compounds went through this assay and about 2,000 (36%) were called active. Roughly 18% stayed inconclusive and do not appear here. No stated cut-off is given here; in the data, active means normalized growth mostly below about 0.91 (no sharp cut-off); inconclusive means no clear call, values can overlap the other calls; inactive means mostly above about 0.92. The list shows a part of the results.

Experiment: chemical genetic growth profiling, strain panel (AID 1159580);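 further: tested at 20 µM; growth read once vehicle control cultures reached saturation at 30 °C; 1 = growth at the plate median or of vehicle wells; lower values mean less growth of the strain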
Settings: S. cerevisiae deletion strains, growth OD
[1] = locus YDL101C, strain DUN1, hits give low values
[2] = locus YHR030C, strain SLT2, hits give low values
[3] = locus YGR078C, strain PAC10, hits give low values
[4] = locus YJR075W, strain HOC1, hits give low values
[5] = locus YMR263W, strain SAP30, hits give low values
[6] = locus YMR307W, strain GAS1, hits give low values
[7] = locus YNL322C, strain KRE1, hits give low values
[8] = locus YPL055C, strain LGE1, hits give low values
[9] = locus YPL241C, strain CIN2, hits give low values

Measured: normalized growth

Cc1oc(C(C)(C)C)cc1-c1cc(N)n(-c2ccc(I)cc2)n1
inactive: locus YAR019C, strain CDC15, hits give low values 1 | locus YBL105C, strain PKC1, hits give low values 1.01 | locus YBR135W, strain CKS1, hits give low values 1.02 | locus YBR136W, strain MEC1, hits give low values 0.992 | locus YBR160W, strain CDC28, hits give low values 1.01 | locus YDL017W, strain CDC7, hits give low values 1.01 | locus YDL028C, strain MPS1, hits give low values 0.976 | [1] 0.987 | locus YDL108W, strain KIN28, hits give low values 1.02 | locus YDL132W, strain cdc53, hits give low values 1.01 | locus YDL214C, strain PRR2, hits give low values 1.15 | locus YDR052C, strain DBF4, hits give low values 1 | locus YDR054C, strain cdc34, hits give low values 1.01 | locus YDR226W, strain ADK1, hits give low values 0.987 | locus YDR477W, strain SNF1, hits give low values 0.956 | locus YER123W, strain YCK3, hits give low values 0.946 | locus YER133W, strain GLC7, hits give low values 0.992 | locus YFL009W, strain cdc4, hits give low values 0.992 | locus YFL029C, strain CAK1, hits give low values 0.995 | locus YFR003C, strain YPI1, hits give low values 1 | locus YFR019W, strain FAB1, hits give low values 0.967 | locus YFR028C, strain CDC14, hits give low values 1 | locus YGR040W, strain KSS1, hits give low values 0.985 | locus YGR052W, strain FMP48, hits give low values 0.985 | locus YGR092W, strain DBF2, hits give low values 0.882 | locus YHR079C, strain IRE1, hits give low values 0.894 | locus YHR082C, strain KSP1, hits give low values 0.957 | locus YHR205W, strain SCH9, hits give low values 0.885 | locus YIL147C, strain SLN1, hits give low values 0.997 | locus YJL095W, strain BCK1, hits give low values 0.851 | locus YJL128C, strain PBS2, hits give low values 0.961 | locus YJL157C, strain FAR1, hits give low values 0.979 | locus YJR016C, strain ILV3, hits give low values 1.01 | locus YJR066W, strain TOR1 (second series), hits give low values 0.936 | locus YJR066W, strain TOR1, hits give low values 0.903 | locus YKL048C, strain ELM1, hits give low values 0.98 | locus YKL101W, strain HSL1, hits give low values 0.948 | locus YKL193C, strain SDS22, hits give low values 1.02 | locus YKL203C, strain TOR2, hits give low values 1.05 | locus YLR133W, strain CKI1, hits give low values 0.943 | locus YLR403W, strain SFP1, hits give low values 0.965 | locus YML070W, strain DAK1, hits give low values 0.971 | locus YMR001C, strain CDC5, hits give low values 1 | locus YMR205C, strain PFK2 (second series), hits give low values 0.94 | locus YNL006W, strain LST8, hits give low values 1.01 | locus YNL020C, strain ARK1, hits give low values 0.968 | locus YNL161W, strain CBK1, hits give low values 1.02 | locus YNL183C, strain NPR1, hits give low values 0.988 | locus YNL207W, strain RIO2, hits give low values 1.02 | locus YNL222W, strain SSU72, hits give low values 1.03 | locus YNL307C, strain MCK1 (second series), hits give low values 0.935 | locus YOL078W, strain AVO1, hits give low values 1.03 | locus YOL136C, strain PFK27, hits give low values 0.959 | locus YOR061W, strain CKA2, hits give low values 0.944 | locus YOR119C, strain RIO1, hits give low values 0.972 | locus YOR231W, strain MKK1, hits give low values 0.927 | locus YOR329C, strain SCD5, hits give low values 1.01 | locus YPL031C, strain PHO85, hits give low values 0.983 | locus YPL153C, strain RAD53, hits give low values 0.987 | locus YPL204W, strain HRR25, hits give low values 0.964 | locus YPL209C, strain IPL1, hits give low values 1.01 | locus YPL256C, strain CLN2, hits give low values 0.892 | locus YPR025C, strain CCL1, hits give low values 1.01 | locus YPR106W, strain ISR1, hits give low values 0.992 | locus YPR111W, strain DBF20, hits give low values 0.989 | strain NNK1, hits give low values 1 | strain TSCII, hits give low values 1.01
active: [2] 0.717 | locus YLR113W, strain HOG1, hits give low values 0.815 | locus YMR277W, strain FCP1, hits give low values 1.13 [resistant]

C[C@@H](N)Cc1cnc[nH]1
inactive: locus YAL040C, strain CLN3, hits give low values 0.96 | locus YCL061C, strain MRC1 (second series), hits give low values 1.01 | locus YDR363W, strain ESC2, hits give low values 1.02 | locus YER002W, strain NOP16, hits give low values 1.01 | [3] 1.02 | [4] 1.02 | [5] 1.01 | [6] 1.02 | locus YNL128W, strain TEP1, hits give low values 1.01 | locus YNL175C, strain NOP13, hits give low values 1.01 | locus YNL197C, strain WHI3, hits give low values 1.02 | locus YNL224C, strain SQS1, hits give low values 1.02 | [7] 1.02 | locus YOR083W, strain WHI5 (second series), hits give low values 1.04 | [8] 1.03 | [9] 1.01

O=C(Nc1ccc(Br)cc1Cl)C(Cl)(Cl)Cl
active: [2] 0.635 | [4] 0.888 | locus YLR039C, strain RIC1, hits give low values 0.609 | locus YLR262C, strain YPT6, hits give low values 0.635 | [6] 0.56 | locus YOL006C, strain TOP1, hits give low values 0.681 | locus YPR135W, strain CTF4, hits give low values 0.64
inactive: locus YAL013W, strain DEP1, hits give low values 0.975 | locus YBR229C, strain ROT2, hits give low values 0.964 | [1] 0.996 | locus YDR150W, strain NUM1, hits give low values 0.97 | locus YEL061C, strain CIN8, hits give low values 0.945 | [3] 0.943 | locus YHR087W, strain rtc3, hits give low values 0.935 | locus YJR043C, strain POL32, hits give low values 0.957 | locus YKL190W, strain CNB1, hits give low values 0.941 | locus YLR058C, strain SHM2 (second series), hits give low values 0.94 | locus YLR085C, strain ARP6, hits give low values 0.782 | locus YML094W, strain GIM5, hits give low values 1.04 | locus YMR219W, strain ESC1, hits give low values 0.955 | [5] 0.963 | locus YNL153C, strain GIM3, hits give low values 0.962 | locus YNL298W, strain CLA4 (second series), hits give low values 0.855 | [7] 0.95 | locus YNR030W, strain Alg12, hits give low values 0.935 | [8] 0.956 | [9] 1.02
